The panel holds about 83,000 compounds, 20% with a hit somewhere; the sample as a whole holds those more often.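 How to read the values: 0–100, growth inhibition (40 = 60% inhibited); 0, no net growth; -100 to 0, cell death (-40 = 40% of starting cells died; -100 = all dead).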 Unmarked numbers belong to inactive results. Activity calls are given as the source filed them. How the source made its calls: active means growth percent below 10; inactive means the rest.
Experiments:
Test in all cases: NCI-60 one-dose screen, 48 h (100 = growth as untreated, 0 = no growth, -100 = all killed)
Conditions in all cases: 10 µM unless noted
[1] = system: NCI-H23 lung
[2] = system: NCI-H226 lung
[3] = system: NCI-H322M lung
[4] = system: HOP-62 NSCLC
[5] = system: NCI-H460 lung
[6] = system: HOP-92 NSCLC
[7] = system: NCI-H522 lung
[8] = system: A549/ATCC NSCLC
[9] = system: 786-0 renal
[10] = system: COLO 205 colon
[11] = system: DU-145 prostate
[12] = system: K-562 leukemia
[13] = system: MALME-3M melanoma
[14] = system: RXF 393 renal
[15] = system: SF-268 CNS
[16] = system: SF-295 CNS
[17] = system: SF-539 CNS
[18] = system: UACC-257 melanoma
[19] = system: M14 melanoma
[20] = system: MDA-MB-231 breast

Row | Structure (SMILES) | growth [1] | growth [2] | growth [3] | growth [4] | growth [5] | growth [6] | growth [7] | growth [8] | growth [9] | growth [10] | growth [11] | growth [12] | growth [13] | growth [14] | growth [15] | growth [16] | growth [17] | growth [18] | growth [19] | growth [20] [%]
1 | CN1C(=O)CNC(=O)[C@H](NC(=O)c2nc3ccccc3cc2O)CSSC[C@H]1C(=O)NCCc1nc2ccccc2cc1O | 64.1% | 83.8% | 62.9% | 82.1% | 8.06% (active) | 128% | 42.9% | 38.8% | 112% | 1.34% (active) | 38.6% | 5.35% (active) | 110% | 100% | 46.4% | 68.3% | 94.2% | 79.2% | 6.87% (active) | 
2 | CCC12CCC[N+]3([O-])CCC4(C(=Nc5ccccc54)C(O)(C(=O)OC)C1)C23 (stereo not drawn) | 101% | 106% | 103% | 94.5% | 111% | 94.4% | 115% | 114% | 106% | 118% | 103% | 109% | 104% | 113% | 96.2% | 102% | 103% | 115% | 96.7% | 103
3 | COc1ccc2c(c1)C(C)Cc1c(ncnc1-n1c(C)nc3ccccc31)N2C (stereo not drawn) | 30.2% | 63.7% | 39.5% | 33.6% | 7.77% (active) | -4.69% (active) | 20.9% | 35.2% | 29.2% | -11.3% (active) | 24.2% | 11% | 58.1% | 14.2% | 42.5% | 6.04% (active) | 5.97% (active) | 68.3% | 14.5% | 
4 | O=C1CCC/C=C\C[C@H]2C=CC(=O)/C2=C/C[C@H](CCc2cccc(C(F)(F)F)c2)O1 | -22% (active) | -36.2% (active) | -44.6% (active) | -73.7% (active) | -24.6% (active) | -46.5% (active) | -88.7% (active) | 0.826% (active) | -79.2% (active) | -84.8% (active) | -44.6% (active) | 0.315% (active) | -25.5% (active) | -81.9% (active) | -39% (active) | -22.9% (active) | -56.7% (active) | -34.7% (active) | -30.9% (active) | 
5 | COc1ccc(-c2nnc(COc3ccc(Cl)cc3Cl)o2)cc1OC | 56.3% | 32.8% | 16.8% | -1.03% (active) | -4.77% (active) | -32.4% (active) | 19.4% | 9.7% (active) | -70.8% (active) | 58.5% | 22.6% | 65.1% | -1.79% (active) | -56.7% (active) | 45.7% | 23.5% | 83.6% | 37.7% | 45% | 
6 | O=C(O)c1cn(C2CC2)c2cc(N3CCN(C(=O)Nc4nc(-c5ccccc5)cs4)CC3)c(F)cc2c1=O | 9.06% (active) | 46.8% | 31.4% | 26% | 5.5% (active) | -21.5% (active) | -2.04% (active) | 7.93% (active) | 22.5% | 51% | 17.2% | 17.1% | 23.9% | 42.7% | 23.3% | 10.6% | 21% | 9.92% (active) | 31.6% | 
7 | CCC(C)(c1cc(C(C)(C)C)c(O)c(C(C)(C)C)c1)c1cc(C(C)(C)C)c(O)c(C(C)(C)C)c1 | 96.2% | 100% | 98% | 92.4% | 106% | 92.9% | 86.4% | 93.5% | 99.2% | 107% | 101% | 91.4% | 94% | 104% | 95.4% | 96.6% | 105% | 94.8% | 98.5% | 
8 | COC1=C(C)C(=O)c2c(c(CCCl)c3n2CCC3O)C1=O (stereo not drawn) | -16.8% (active) | -30.8% (active) | -4.2% (active) | -11.2% (active) | 4.7% (active) | 103% | -46.1% (active) | 4.42% (active) | -21% (active) | -59.2% (active) | 1.19% (active) | 22% | -55.7% (active) | -53.7% (active) | 9.6% (active) | -12% (active) | -28.8% (active) | -44.8% (active) | -14.3% (active) | 
9 | CN1CCN(Cc2ccc(NC(=O)c3ccc(C(C)(C)C)c(C#Cc4cnc5cccnn45)c3)cc2C(F)(F)F)CC1 | -65.1% (active) | 48.5% | -29.6% (active) | -73.1% (active) | -52.7% (active) | 23.9% | -73.5% (active) | -76.8% (active) | -85.4% (active) | -70.1% (active) | -76.7% (active) | -53% (active) | -53.7% (active) | -78.7% (active) | -74.7% (active) | -59.9% (active) | -76.3% (active) | -37.7% (active) | -69.2% (active) | 
10 | O=c1c2cc(F)ccc2sc2c(NCCO)nc3ccccc3c12 | 95.6% | 103% | 99.7% | 105% | 112% | 110% | 91.1% | 101% | 104% | 114% | 112% | 98.3% | 120% | 109% | 103% | 104% | 99.9% | 104% | 114% | 98.1
11 | Cc1ccc(S(=O)(=O)N/N=C/C2(c3ccccc3)CC2)cc1 | 101% | 113% | 111% | 99% | 95.1% | 90.5% | 105% | 82% | 112% | 116% | 114% | 97.8% | 110% | 94.4% | 111% | 94.7% | 114% | 99.7% | 115% | 102
12 | COc1cccc(Cc2cc(-c3ccccc3)nn(CC(=O)c3ccccc3)c2=O)c1 | 74.2% | 60.7% | 94.1% | 60.4% | 37.8% | 46.9% | 72.4% | 79.5% | 55.8% | 84.9% | 63.3% | 22.5% | 97.1% | 60.1% | 54% | 68.1% | 49.9% | 95% | 60.3% | 
13 | COC(=O)C(Cc1ccccc1)NC(=O)NC(=O)NC(=O)CI (stereo not drawn) | 63.2% | 82.9% | 108% | 102% | 92.3% | -26% (active) | -82.1% (active) | 99.8% | -3.88% (active) | 25.4% | 91.2% | -18.8% (active) | -71% (active) | 63.9% | 71.8% | 103% | 87.7% | 103% | 35.2% | 
14 | CCCCn1c(=O)c(-c2cc(-c3ccc(Cl)cc3)nc(-c3ccc(Cl)cc3)c2)cc2ccc(Cl)cc21 | 97.8% | 98.5% | 98.4% | 97.5% | 106% | 88.3% | 98.4% | 105% | 103% | 105% | 108% | 97.8% | 98.5% | 103% | 94.2% | 100% | 96.1% | 101% | 107% | 96.5
15 | CCCCC[C@H](O)C/C=C1/C(=O)C=C[C@@H]1C/C=C\CCCC(=O)OC | 67.9% | 70.4% | 79.7% | 34% | 46.8% | 108% | 30.4% | 72% | 44% | 62.8% | 53.2% | 5.84% (active) | 107% | 70.8% | 34.9% | 82.2% | 91.3% | 74.5% | 13.6% | 
16 | O=C1/C(=C/c2ccc(F)cc2)Sc2c(Br)cccc21 | 50% | 79.4% | 72.6% | 69.1% | 93.6% | -3.06% (active) | 70.9% | 68.9% | 100% | 105% | 99.7% | 80% | 99.9% | 85.8% | 79% | 87.3% | 75.5% | 85.9% | 92.8% | 
